Measurements: PubChem BioAssay (NCATS)
Several values for one entry are separate records, joined by “and”; a condition that tells them apart may be missing. Equal entries are not always repeated. Records with an inconclusive call do not appear. Activity calls are given as the source filed them. Unless noted, the call rests on the fitted dose curve; in most records, active means well fitted curve in the direction sought with a large enough effect; inconclusive means small, poorly fitted or top-dose-only effect, or another doubt; inactive means no such curve, though single readings can be large; an effect the other way counts as inactive or inconclusive.

Key:
[1] = Cell Viability - BJ (AID 421; calls by dose curve;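 further: potency means the concentration at half of the fitted maximal effect; cells exposed to compound for 40 hours at 37 °C before readout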); details: BJ fibroblast viability, qHTS
Outline: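 Normal human BJ foreskin fibroblasts, 1500/well in complete medium, treated 40 hr at 37 °C. Cellular ATP by CellTiter-Glo luminescence; normalized to DMSO and 100 uM tamoxifen, AC50 from Hill fit.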

[2] = Cell Viability - Jurkat (AID 426;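 active means dose-dependent loss of cell ATP signal giving a full or clear fitted curve, ranked by lower potency value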; further: potency means the concentration at half of the fitted maximal effect); details: qHTS
Outline: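 Luminescent ATP read-out (CellTiter-Glo, 20 min at room temperature) after 40 hr compound exposure at 37 °C of Jurkat E6-1 cells, 5000/well. Decreased ATP taken as cytotoxicity; AC50 from standard Hill equation.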

[3] = Cell Viability - Hek293 (AID 427;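 active means compounds whose dose-response curve shows a full or clear partial loss of cell viability, called from curve shape rather than a numeric limit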;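 further: potency means the concentration at half of the fitted maximal effect; cells exposed to compound for 40 hours at 37 °C before reading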); details: qHTS
Outline: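 HEK293 cells in complete medium were exposed to compound for 40 hr at 37 °C, then cellular ATP was read by CellTiter-Glo luminescence. Data were normalized to DMSO (basal) and 100 uM tamoxifen (100% inhibition), and AC50 came from Hill fits.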

[4] = Cell Viability - HepG2 (AID 433; calls by dose curve;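 further: potency means the concentration at half of the fitted maximal effect; potency for ATP loss meaning cytotoxicity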); details: qHTS
Outline: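 Cytotoxicity read as ATP loss (CellTiter-Glo luminescence) after 40 hr compound exposure of HepG2, 1500 cells/well, 37 °C. AC50 by Hill equation; 0% set by DMSO, 100% inhibition by 100 uM tamoxifen.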

[5] = Cell Viability - MRC5 (AID 434; calls by dose curve;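 further: potency means the concentration at half of the fitted maximal effect; potency reflects cytotoxicity seen as loss of intracellular ATP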); details: MRC5 lung fibroblast viability, qHTS
Outline: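 Decrease in intracellular ATP, quantified by luciferase light output, reflects compound toxicity toward MRC5 cells exposed for 40 hr in complete culture medium. Concentration-response curves, scaled between DMSO and 100 uM tamoxifen, gave AC50 values.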

[6] = Cell Viability - SK-N-SH (AID 435; calls by dose curve; further: potency means the concentration at half of the fitted maximal effect); details: SK-N-SH neuroblastoma cell viability qHTS
Outline: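 qHTS cytotoxicity: CellTiter-Glo ATP luminescence after 40 h compound exposure of human neuroblastoma SK-N-SH cells at 37 °C. AC50 derived by Hill-equation fitting, with DMSO as basal and 100 uM tamoxifen as full inhibition.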

[7] = Cellular Toxicity (caspase-3) HepG2 (AID 654); details: HepG2 caspase-3 activation, luminescence, 0% = DMSO only, 100% = tamoxifen; series mostly up to 92.2 µM;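 further: cells exposed to compound for 16 hours before reading; 0% = DMSO alone and 100% = caspase signal from 100 µM tamoxifen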
Outline: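 Luminescent Caspase-Glo 3/7 readout after 16 hr compound exposure of human hepatocellular carcinoma HepG2 cells at 37 °C; qHTS concentration-response, normalized DMSO = 0%, 100 uM tamoxifen = 100%; AC50 by standard Hill equation.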

[8] = Cellular Toxicity (caspase-3) BJ (AID 658); details: BJ fibroblasts, luminescence, normalized: DMSO 0%, staurosporine 100%; series mostly up to 91.7 µM
Outline: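 Plated BJ cells (1000/well) rested 5 hr, received compound for 16 hr at 37 °C, then Caspase-Glo 3/7 reagent for 1 hr at room temperature before luminescence reading.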

[9] = Cellular Toxicity (caspase-3) MRC-5 (AID 659); details: MRC-5 cells, luminescence, normalized: DMSO 0%, 10 µM staurosporine 100%; series mostly up to 91.7 µM
Outline: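 Apoptosis readout in MRC-5 cells: luciferase light generated after caspase 3/7 cleaves a peptide-aminoluciferin substrate, measured post 16 hr compound incubation at 37 °C.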

[10] = Cellular Toxicity (caspase-3) Hek293 (AID 664); details: HEK293 caspase-3 activation, DMSO = 0%, 100 µM tamoxifen = 100%; at 92.2 µM (top of the series);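 further: cells exposed to compound for 16 h at 37 °C before readout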
Outline: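 Luminescent Caspase-Glo 3/7 readout (aminoluciferin release) in HEK293 cells after 16 h compound treatment, 37 °C. Normalization: DMSO = basal, 100 uM tamoxifen = 100% stimulation. Concentration-response fitted with standard Hill equation for AC50.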

[11] = Cellular Toxicity (caspase-3) N2a (AID 665); details: N2a cells, luminescence, normalized: DMSO 0%, 10 µM staurosporine 100%; series mostly up to 92.2 µM;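 further: compound exposure lasted 16 h at 37 °C before readout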
Outline: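 Luminescent Caspase-Glo 3/7 readout in N2a mouse neuroblastoma cells after 16 h compound exposure at 37 °C. Signal scaled to DMSO (basal) and 10 uM staurosporine (100%). Concentration-response fitted with Hill equation for AC50.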

[12] = Cellular Toxicity (caspase-3) NIH 3T3 (AID 666); details: NIH 3T3 caspase-3 activation, apoptosis/toxicity; series mostly up to 92.2 µM;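 further: 0% = DMSO basal and 100% = 100 µM tamoxifen stimulation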
Outline: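 NIH 3T3, 1000 cells/well, 5 hr settle then 16 hr compound at 37°C; Caspase-Glo 3/7, 20 min RT, luminescence. DMSO = basal, 100 uM tamoxifen = 100%. Hill-equation AC50, qHTS.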

[13] = MultiTox-Fluor Cytotoxicity Assay - LYMP1-001 - Dead Cells (AID 946); details: LYMP1-001 lymphoblastoid cells, dead-cell protease fluorescence; series mostly up to 92.2 µM;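 further: 0% = DMSO and 100% = tetraoctylammonium bromide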
Outline: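 LYMP1-001 lymphoblastoid cells (2500/well) treated 16 h at 37 C. Dead-cell protease cleavage of bis-AAF-R110 read at Ex/Em 485/520. Normalized to DMSO and 15 uM tetraoctylammonium bromide; AC50 from Hill fits.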

[14] = MultiTox-Fluor Cytotoxicity Assay - LYMP1-002 - Live Cells (AID 955); details: LYMP1-002 lymphoblastoid live-cell protease fluorescence viability; series mostly up to 46.1 µM; further: on the % scale 0 is the no-effect control and ±100 the full control effect
Outline: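 LYMP1-002 lymphoblastoid cells; 2500 cells/well; 16 hr compound exposure, 37 C; MultiTox-Fluor reagent 60 min RT; live-cell fluorescence Ex/Em=405/510; qHTS concentration-response, Hill-equation AC50; tetraoctylammonium bromide positive control.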

[15] = MultiTox-Fluor Cytotoxicity Assay - LYMP1-003 - Dead Cells (AID 961); details: LYMP1-003 lymphoblastoid cells, dead-cell protease fluorescence; series mostly up to 92.2 µM;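 further: 0% = DMSO and 100% = tetraoctylammonium bromide; nearly all actives have a fitted effect of over 70% in size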
Outline: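 LYMP1-003 human lymphoblastoid cells (2500/well) exposed to compound 16 h at 37 C in complete medium; dead-cell protease read with bis-AAF-R110 fluorescence (Ex/Em 485/520) after 60 min at room temperature. Normalized to DMSO and 15 uM tetraoctylammonium bromide; AC50 from Hill fit.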

[16] = Cell Viability - LYMP2-008 (AID 980); details: LYMP2-008 lymphoblastoid cell viability, qHTS; series mostly up to 92.2 µM; further: on the % scale 0 is the no-effect control and ±100 the full control effect; nearly all actives have a fitted effect of over 60% in size
Outline: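 Luminescent ATP read-out (CellTiter-Glo, 30 min RT) after 24 hr compound exposure at 37 C of human lymphoblastoid cells in complete medium. Decrease in ATP taken as cytotoxicity; AC50 derived by standard Hill fit of qHTS concentration-response data.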

[17] = Cell Viability - LYMP1-002 - Assay at 24 hr (AID 993); details: LYMP1-002 lymphoblastoid cells viability; series mostly up to 92.2 µM; further: on the % scale 0 is the no-effect control and ±100 the full control effect
Outline: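 CellTiter-Glo luminescence (intracellular ATP) after 24 h compound exposure, 37 C, in LYMP1-002 human lymphoblastoid cells; decreased ATP taken as cytotoxicity. AC50 from standard Hill fit of concentration-response curves.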

[18] = qHTS Assay for Identification of Small Molecule Inducers of Hypoxia Response (AID 2120; active means well fitted curve in the direction sought with a large enough effect in the signal ratio, with a control signal flat, not every such curve was filed as active; the % refers to the signal ratio; further: 0% is about no effect); details: hypoxia response reporter cells, beta-lactamase ratio readout; series mostly up to 104 µM
Outline: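 Read-out: CCF4 FRET emission ratio 460nm/530nm (excitation 405nm), converted to %Activity, with AC50 fitted across a compound titration. ME-180 cells carried an HRE-driven beta-lactamase reporter; compound exposure 17 h, 37 degrees C.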

[19] = target: Peroxisome proliferator-activated receptor alpha (Homo sapiens) (UniProt Q07869); assay: qHTS assay for small molecule agonists of the peroxisome proliferator-activated receptor alpha (PPARalpha) signaling pathway (AID 651778); details: PathHunter PPARalpha complementation, chemiluminescence, 6 h; stronger effect = higher value; further: % of control where 0% means no effect
Outline: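 Cells plated at 2,000/well and held overnight at 37 C, 5% CO2, then compound added by pin tool for 6 hr; after PathHunter detection reagent and 60 min at room temperature, chemiluminescence from enzyme complementation was read.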

[20] = qHTS assay for cell viability of the p53RE-bla HCT-116 cell line (AID 743292); details: p53RE-bla HCT-116 viability, ATP luminescence, 16 h; series mostly up to 95 µM; further: on the % scale 0 is the no-effect control and ±100 the full control effect; nearly all actives have a fitted effect of over 55% in size
Outline: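 Quantitative high-throughput format: compounds in DMSO were pinned onto p53RE-bla HCT-116 cells (4,000/well) and incubated 16 h at 37 C. Total intracellular ATP, read by CellTiter-Glo luminescence, reflects viable cell number.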

Sequence of Peroxisome proliferator-activated receptor alpha (Homo sapiens) (Q07869 whole entry, looked up): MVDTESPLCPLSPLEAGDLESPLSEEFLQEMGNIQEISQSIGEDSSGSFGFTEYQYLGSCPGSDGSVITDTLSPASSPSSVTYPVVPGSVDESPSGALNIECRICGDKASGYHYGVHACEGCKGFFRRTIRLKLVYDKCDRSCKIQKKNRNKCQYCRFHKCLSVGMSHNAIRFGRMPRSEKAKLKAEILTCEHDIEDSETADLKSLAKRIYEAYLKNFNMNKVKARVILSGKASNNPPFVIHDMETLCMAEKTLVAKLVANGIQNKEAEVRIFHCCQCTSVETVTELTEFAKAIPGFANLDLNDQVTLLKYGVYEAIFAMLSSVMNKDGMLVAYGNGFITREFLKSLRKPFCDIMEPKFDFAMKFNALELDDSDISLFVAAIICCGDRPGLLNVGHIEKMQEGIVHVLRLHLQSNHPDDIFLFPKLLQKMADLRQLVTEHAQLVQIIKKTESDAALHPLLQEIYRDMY

C1CC2OC2CC1C1CO1 (stereo not given)
inactive: Potency [1] > 92 µM | Potency [2] > 92 µM | Potency [3] > 92 µM | Potency [4] > 92 µM | Potency [5] > 92 µM | Potency [6] > 92 µM | outcome [7] | outcome [8] | outcome [9] | caspase-3 activation [10] -2.81% | outcome [11] | Potency [12] | outcome [13] | outcome [14] | Potency [15] | Potency [16] | Potency [17] | Potency [18] | max response [19] -1.95% and -1.6% | Potency [20]

CC(C)C#N
inactive: Potency [1] > 92 µM | Potency [2] > 92 µM | Potency [3] > 92 µM | Potency [4] > 92 µM | Potency [5] > 92 µM | Potency [6] > 92 µM | outcome [7] | outcome [8] | outcome [9] | caspase-3 activation [10] 1.03% | outcome [11] | Potency [12] | outcome [13] | outcome [14] | Potency [15] | Potency [16] | Potency [17] | Potency [18] | max response [19] 2.25% | Potency [20]

Brc1cccc(-c2ccccc2)c1
inactive: Potency [1] > 92 µM | Potency [2] > 92 µM | Potency [3] > 92 µM | Potency [4] > 92 µM | Potency [5] > 92 µM | Potency [6] > 92 µM | outcome [7] | outcome [8] | outcome [9] | caspase-3 activation [10] -1.08% | outcome [11] | Potency [12] | outcome [13] | outcome [14] | Potency [15] | Potency [16] | Potency [17] | Potency [18] | max response [19] -1.43% | Potency [20]

Cc1cccc(C)c1N
inactive: Potency [1] > 92 µM | Potency [2] > 92 µM | Potency [3] > 92 µM | Potency [4] > 92 µM | Potency [5] > 92 µM | Potency [6] > 92 µM | outcome [7] | outcome [8] | outcome [9] | caspase-3 activation [10] 0.142% | outcome [11] | Potency [12] | outcome [13] | outcome [14] | Potency [15] | Potency [16] | Potency [17] | Potency [18] | max response [19] 1.61% | Potency [20]

CN(C)C(=O)Nc1ccc(Cl)cc1
inactive: Potency [1] > 92 µM | Potency [2] > 92 µM | Potency [3] > 92 µM | Potency [4] > 92 µM | Potency [5] > 92 µM | Potency [6] > 92 µM | outcome [7] | outcome [8] | outcome [9] | caspase-3 activation [10] 2.1% | outcome [11] | Potency [12] | outcome [13] | outcome [14] | Potency [15] | Potency [16] | Potency [17] | Potency [18] | max response [19] -3.6% and -1.79% | Potency [20]

ClC(Br)Br
inactive: Potency [1] > 92 µM | Potency [2] > 92 µM | Potency [3] > 92 µM | Potency [4] > 92 µM | Potency [5] > 92 µM | Potency [6] > 92 µM | outcome [7] | outcome [8] | outcome [9] | caspase-3 activation [10] -0.91% | outcome [11] | Potency [12] | outcome [13] | outcome [14] | Potency [15] | Potency [16] | Potency [17] | Potency [18] | max response [19] -8.35% | Potency [20]

c1ccoc1
inactive: Potency [1] > 92 µM | Potency [2] > 92 µM | Potency [3] > 92 µM | Potency [4] > 92 µM | Potency [5] > 92 µM | Potency [6] > 92 µM | outcome [7] | outcome [8] | outcome [9] | caspase-3 activation [10] -1.2% | outcome [11] | Potency [12] | outcome [13] | outcome [14] | Potency [15] | Potency [16] | Potency [17] | Potency [18] | max response [19] 0.928% | Potency [20]

Cc1coc2c1CCC(C)C2 (stereo not given)
inactive: Potency [1] > 92 µM | Potency [2] > 92 µM | Potency [3] > 92 µM | Potency [4] > 92 µM | Potency [5] > 92 µM | Potency [6] > 92 µM | outcome [7] | outcome [8] | outcome [9] | caspase-3 activation [10] 0.975% | outcome [11] | Potency [12] | outcome [13] | outcome [14] | Potency [15] | Potency [16] | Potency [17] | Potency [18] | max response [19] 9.95% | Potency [20]

CCCCOCC1CO1 (stereo not given)
inactive: Potency [1] > 92 µM | Potency [2] > 92 µM | Potency [3] > 92 µM | Potency [4] > 92 µM | Potency [5] > 92 µM | Potency [6] > 92 µM | outcome [7] | outcome [8] | outcome [9] | caspase-3 activation [10] 3.87% | outcome [11] | Potency [12] | outcome [13] | outcome [14] | Potency [15] | Potency [16] | Potency [17] | Potency [18] | max response [19] -2.14% | Potency [20]

C=CC(=O)OCCN(C)C
inactive: Potency [1] > 92 µM | Potency [2] > 92 µM | Potency [3] > 92 µM | Potency [4] > 92 µM | Potency [5] > 92 µM | Potency [6] > 92 µM | outcome [7] | outcome [8] | outcome [9] | caspase-3 activation [10] -0.126% | outcome [11] | Potency [12] | outcome [13] | outcome [14] | Potency [15] | Potency [16] | Potency [17] | Potency [18] | max response [19] 10.1% | Potency [20]

O=C(O)C(Cl)(Cl)Br
inactive: Potency [1] > 92 µM | Potency [2] > 92 µM | Potency [3] > 92 µM | Potency [4] > 92 µM | Potency [5] > 92 µM | Potency [6] > 92 µM | outcome [7] | outcome [8] | outcome [9] | caspase-3 activation [10] 1.91% | outcome [11] | Potency [12] | outcome [13] | outcome [14] | Potency [15] | Potency [16] | Potency [17] | Potency [18] | max response [19] -5.37% | Potency [20]
